Source: PubChem BioAssay (EPA / NIEHS)
The source made the active and inactive calls. Rule for the calls: active = hit-call score of the fitted dose curve at least 0.9, where 1 is the maximum; inactive = score below 0.9.

Assays:
[1] = read-out: Interleukin-6 (IL6), IL6 (gene 3569); assay: BSK_CASM3C_IL6: BioMAP Diversity Plus: CASM3C Assay for Interleukin-6 (IL6) Biomarker Activity for (AID 2283040); details: primary human coronary artery smooth muscle cells; actives raise or lower the signal
[2] = read-out: Tissue plasminogen activator (tPA), PLAT (gene 5327); assay: BSK_BE3C_tPA: BioMAP Diversity Plus: BE3C Assay for Tissue plasminogen activator (tPA) Biomarker Activity (AID 2283041); details: primary human bronchial epithelial cells; actives raise or lower the signal;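 note: tPA level quantified by ELISA one day after compound addition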
Outline: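 Using human lung primary bronchial epithelial cells, tPA was measured by ELISA 24 h after dosing; data fitted relative to DMSO.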

[3] = read-out: Interleukin-8 (IL8), CXCL8 (gene 3576); assay: BSK_CASM3C_IL8: BioMAP Diversity Plus: CASM3C Assay for Interleukin-8 (IL8) Biomarker Activity (AID 2283042); details: primary human coronary artery smooth muscle cells; actives raise or lower the signal;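 note: IL-8 protein level quantified by ELISA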
[4] = read-out: Human Leukocyte Antigen - DR isotype (HLADR), HLA-DRA (gene 3122); assay: BSK_CASM3C_HLADR: BioMAP Diversity Plus: CASM3C Assay for Human Leukocyte Antigen - DR isotype (HLADR) Biomarker Activity (AID 2283043); details: primary human coronary artery smooth muscle cells; actives raise or lower the signal;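 note: cell-surface HLA-DR protein level quantified by ELISA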
[5] = read-out: Macrophage colony-stimulating factor (MCSF), CSF1 (gene 1435); assay: BSK_CASM3C_MCSF: BioMAP Diversity Plus: CASM3C Assay for Macrophage colony-stimulating factor (MCSF) Biomarker Activity (AID 2283044); details: primary human coronary artery smooth muscle cells; actives raise or lower the signal;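 note: M-CSF protein amount quantified by ELISA after 24 h exposure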
[6] = read-out: Low-density lipoprotein receptor (LDLR), LDLR (gene 3949); assay: BSK_CASM3C_LDLR: BioMAP Diversity Plus: CASM3C Assay for Low-density lipoprotein receptor (LDLR) Biomarker Activity (AID 2283045); details: primary human coronary artery smooth muscle cells; actives raise or lower the signal;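 note: LDLR protein level on the cell surface quantified by ELISA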
[7] = read-out: Monocyte Chemoattractant Protein-1 (MCP1), CCL2 (gene 6347); assay: BSK_CASM3C_MCP1: BioMAP Diversity Plus: CASM3C Assay for Monocyte Chemoattractant Protein-1 (MCP1) Biomarker Activity (AID 2283046); details: primary human coronary artery smooth muscle cells; actives raise or lower the signal;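 note: MCP-1 level quantified by ELISA 24 h after dosing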
[8] = BSK_CASM3C_Proliferation: Cell Proliferation Assessment in the BioMAP Diversity Plus: CASM3C Assay (AID 2283047); details: primary human coronary artery smooth muscle cells;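 note: sulforhodamine B total protein stain as relative cell number at 560 nm; sub-confluent cells exposed 48 h before staining; fitted both ways against DMSO so gain or loss of cell number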
[9] = read-out: Monokine induced gamma interferon (MIG), CXCL9 (gene 4283); assay: BSK_CASM3C_MIG: BioMAP Diversity Plus: CASM3C Assay for Monokine induced gamma interferon (MIG) Biomarker Activity (AID 2283048); details: primary human coronary artery smooth muscle cells; actives raise or lower the signal;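 note: MIG protein level measured by ELISA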
[10] = read-out: serum amyloid A (SAA), SAA1 (gene 6288); assay: BSK_CASM3C_SAA: BioMAP Diversity Plus: CASM3C Assay for serum amyloid A (SAA) Biomarker Activity (AID 2283049); details: primary human coronary artery smooth muscle cells; actives raise or lower the signal;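 note: SAA protein level quantified by ELISA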
[11] = BSK_CASM3C_SRB: Viability Assessment in the BioMAP Diversity Plus: CASM3C Assay (AID 2283050); details: primary human coronary artery smooth muscle cells;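 note: total protein by SRB staining as cytotoxicity measure in parallel cultures; cells exposed to compound for 24 h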
[12] = read-out: Thrombomodulin, THBD (gene 7056); assay: BSK_CASM3C_Thrombomodulin: BioMAP Diversity Plus: CASM3C Assay for Thrombomodulin Biomarker Activity (AID 2283051); details: primary human coronary artery smooth muscle cells; actives raise or lower the signal;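 note: thrombomodulin protein level measured by ELISA 24 h after dosing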
[13] = read-out: Tissue Factor, F3 (gene 2152); assay: BSK_CASM3C_TissueFactor: BioMAP Diversity Plus: CASM3C Assay for Tissue Factor Biomarker Activity (AID 2283052); details: primary human coronary artery smooth muscle cells; actives raise or lower the signal;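 note: cell surface tissue factor protein level read by ELISA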
[14] = read-out: Urokinase-type plasminogen activator receptor (uPAR), PLAUR (gene 5329); assay: BSK_CASM3C_uPAR: BioMAP Diversity Plus: CASM3C Assay for Urokinase-type plasminogen activator receptor (uPAR) Biomarker Activity (AID 2283054); details: primary human coronary artery smooth muscle cells; actives raise or lower the signal;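 note: cell-surface uPAR protein level quantified by ELISA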
[15] = read-out: Vascular cell adhesion molecule 1 (VCAM1), VCAM1 (gene 7412); assay: BSK_CASM3C_VCAM1: BioMAP Diversity Plus: CASM3C Assay for Vascular cell adhesion molecule 1 (VCAM1) Biomarker Activity (AID 2283055); details: primary human coronary artery smooth muscle cells; actives raise or lower the signal;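 note: VCAM-1 protein level quantified by ELISA on the cells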
[16] = read-out: Epidermal growth factor receptor (EGFR), EGFR (gene 1956); assay: BSK_hDFCGF_EGFR: BioMAP Diversity Plus: hDFCGF Assay for Epidermal growth factor receptor (EGFR) Biomarker Activity (AID 2283057); details: primary human foreskin fibroblasts; actives raise or lower the signal
Outline: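 Cell-based multiplexed assay in primary human foreskin fibroblasts. EGFR is read by ELISA 24 h after treatment and compared with DMSO controls.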

[17] = read-out: Interleukin-8 (IL8), CXCL8 (gene 3576); assay: BSK_hDFCGF_IL8: BioMAP Diversity Plus: hDFCGF Assay for Interleukin-8 (IL8) Biomarker Activity (AID 2283058); details: primary human foreskin fibroblasts; actives raise or lower the signal
Outline: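 Fibroblast monolayers (human foreskin, hDFCGF) received test chemical for 24 h before ELISA detection of IL-8; either increases or decreases relative to DMSO count as activity.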

[18] = BSK_hDFCGF_Proliferation: Cell Proliferation Assessment in the BioMAP Diversity Plus: hDFCGF Assay (AID 2283059); details: primary human foreskin fibroblasts;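 note: curves fitted for both rise and fall of signal versus DMSO baseline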
Outline: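 Primary human foreskin fibroblasts, sub-confluent; […]; 10% TCA fix, 0.1% SRB stain, A560 total protein. Gain/loss fitted bidirectionally vs DMSO control.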

[19] = read-out: Collagen III, COL3A1 (gene 1281); assay: BSK_hDFCGF_CollagenIII: BioMAP Diversity Plus: hDFCGF Assay for Collagen III Biomarker Activity (AID 2283056); details: primary human foreskin fibroblasts; actives raise or lower the signal
Outline: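 Response relative to DMSO, fitted in both directions, reflects ELISA-measured collagen III in human primary skin fibroblasts 24 h after compound addition.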

Measured: outcome

C=CCCCCCCCCC=O
not listed: [19]
inactive: all other assays above

CCCC(C)C(=O)OCC (centres undefined)
not listed: [17] | [19]
inactive: all other assays above

CCCCCCCO
not listed: [17]
inactive: all other assays above

O=C1CCCCCCCCCCC1
not listed: [19]
inactive: all other assays above

CC(C)C(=O)OCCc1ccccc1
not listed: [17]
inactive: all other assays above
